Inhibition data for five molecules are collected here from PubChem BioAssay AID1066 (SRMLSC, 2008).

Out of some 190,000 compounds screened, about 790 (0.42%) were called active. This excerpt belongs to a sample that is enriched for actives. Values without a mark were called inactive.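 How the source made its calls: active means inhibition above a set limit, the median over all tested compounds plus 3 SD (cut at about 9.5% in these data); inconclusive means no clear call, values can overlap the other calls; inactive means the rest.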

This experiment concerns HMG-CoA reductase (Enterococcus faecalis, mvaE). Put plainly: class II HMG-CoA reductase enzyme inhibition – biochemical, Enterococcus faecalis, primary screen (AID 1066).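 Further: enzyme runs in reverse so mevalonate oxidation gives rising NADPH absorbance; 0% = complete reaction with DMSO and 100% = background rate lacking mevalonate.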 The note with it: purified E. faecalis HMGR, NADPH absorbance 340 nm kinetic; at 10 µM; stronger effect = higher value.
For the molecule `COc1ccc(CCn2c(O)c(C=NCCCn3ccnc3)c(=O)[nH]c2=O)cc1OC`, the inhibition (in general, the relative decrease from the control value, in per cent) was 13.7% (active). `CN(C)CCCN=Cc1c(O)n(Cc2ccco2)c(=O)[nH]c1=O`: the inhibition was 6.16%.

Regarding `COc1ccc(CCn2c(O)c(C=NC3CC3)c(=O)[nH]c2=O)cc1OC`, the inhibition was -3.24%.

As for `CN(C)c1nc(N(C)C)nc(N(C#N)CCCl)n1`, the inhibition is -6.92%. In the case of `O=C(O)CCn1cc(C=C2C(=O)NC(=S)NC2=O)c(-c2cccc(Br)c2)n1`, the inhibition was 1.54%.
